Experimental data from PubChem BioAssay (NCATS).
Inconclusive results are not listed. Calls of active or inactive are those of the source. Unless noted, the call rests on the fitted dose curve; in most records, active means well fitted curve in the direction sought with a large enough effect; inconclusive means small, poorly fitted or top-dose-only effect, or another doubt; inactive means no such curve, though single readings can be large; an effect the other way counts as inactive or inconclusive.

Columns and labels:
[1] = MultiTox-Fluor Cytotoxicity Assay - LYMP1-001 - Dead Cells (AID 946); conditions: LYMP1-001 lymphoblastoid cells, dead-cell protease fluorescence; series mostly up to 92.2 µM; further: potency means the concentration at half of the fitted maximal effect
Procedure, shortened: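 In this qHTS, 15 uM tetraoctylammonium bromide defined 100% and DMSO defined basal activity. Lymphoblastoid cells (LYMP1-001, 2500 per well) received compound for 16 hr at 37 C before a fluorogenic dead-cell substrate readout at 485/520 nm.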

[2] = MultiTox-Fluor Cytotoxicity Assay - LYMP1-002 - Live Cells (AID 955); conditions: LYMP1-002 lymphoblastoid live-cell protease fluorescence viability; series mostly up to 46.1 µM;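 further: cells exposed to compound for 16 hours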
Procedure, shortened: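 Human lymphoblastoid LYMP1-002 cells, 2500/well, treated 16 h at 37 C in complete medium. Live-cell protease activity via GF-AFC fluorescence (Ex/Em 405/510) after 60 min reagent incubation; AC50 from Hill fits.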

[3] = MultiTox-Fluor Cytotoxicity Assay - LYMP1-003 - Dead Cells (AID 961); conditions: LYMP1-003 lymphoblastoid cells, dead-cell protease fluorescence; series mostly up to 92.2 µM;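 further: cells exposed to compound for 16 h at 37 °C; nearly all actives have a fitted effect of over 70% in size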; further: potency means the concentration at half of the fitted maximal effect
Procedure, shortened: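 Acute toxicity is scored as increased dead-cell protease activity in human lymphoblastoid LYMP1-003 cells after 16 h compound exposure in complete culture medium. Activity is normalized to DMSO basal and 15 uM tetraoctylammonium bromide as full response.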

[4] = MultiTox-Fluor Cytotoxicity Assay - LYMP1-003 - Live Cells (AID 962); conditions: LYMP1-003 lymphoblastoid cells, MultiTox-Fluor live-cell protease fluorescence; series mostly up to 92.2 µM;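 further: cells exposed to compound for 16 hours at 37 °C; cytotoxic hits lower the live-cell protease signal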
Procedure, shortened: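 LYMP1-003 lymphoblastoid cells, 2500/well in complete medium, treated 16 h at 37 C; live-cell protease cleavage of GF-AFC read by fluorescence (Ex/Em 405/510) after 60 min reagent; AC50 from Hill fits of concentration-response.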

[5] = Cell Viability - LYMP1-003 - Assay at 24 hr (AID 963); conditions: LYMP1-003 lymphoblastoid cell viability; series mostly up to 92.2 µM; further: potency means the concentration at half of the fitted maximal effect
Procedure, shortened: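 Human lymphoblastoid LYMP1-003 cells, 2500/well, treated 24 h at 37 C in complete medium. Viability read as intracellular ATP by CellTiter-Glo luminescence after 30 min at room temperature; AC50 from Hill-equation fits of qHTS concentration-response.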

[6] = Cell Viability - LYMP1-003 - Assay at 40 hr (AID 964); conditions: LYMP1-003 lymphoblastoid viability; series mostly up to 92.2 µM; further: nearly all actives have a fitted effect of over 60% in size; further: potency means the concentration at half of the fitted maximal effect
Procedure, shortened: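 LYMP1-003 human lymphoblastoid cells, 2500/well, preincubated 5 h at 37 C, then treated with compound for 40 h at 37 C. Intracellular ATP read by CellTiter-Glo luminescence after 30 min at room temperature; AC50 from Hill-equation fits.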

[7] = Cell Viability - LYMP2-003 (AID 965); conditions: LYMP2-003 lymphoblastoid cell viability; series mostly up to 92.2 µM;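 further: cells exposed to compounds for 24 h before reading; nearly all actives have a fitted effect of over 50% in size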
Procedure, shortened: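 Human lymphoblastoid LYMP2-003 cells, 2500/well, exposed to compounds for 24 h at 37 C in complete medium. Viability read as intracellular ATP by CellTiter-Glo luminescence; AC50 from Hill-equation fits of qHTS concentration-response data.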

[8] = Cell Viability - LYMP2-004 (AID 966); conditions: LYMP2-004 lymphoblastoid cell viability, qHTS; series mostly up to 92.2 µM; further: nearly all actives have a fitted effect of over 65% in size
Procedure, shortened: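 Lymphoblastoid LYMP2-004 cells, 2500 per well, were preincubated for 5 hr and then treated with compound for 24 h at 37 C in complete medium. Viability was read as cellular ATP by CellTiter-Glo luminescence, and AC50 values were taken from Hill fits to concentration-response data.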

[9] = biological target: Pyruvate kinase PKM (Homo sapiens) (UniProt P14618); assay: qHTS Assay for Activators of Human Muscle Pyruvate Kinase (AID 954; active means well fitted curve in the direction sought with a large enough effect, not every such curve was filed as active); conditions: purified human muscle pyruvate kinase, luciferase-coupled luminescence, 1 h; series mostly up to 57.5 µM
Pyruvate kinase PKM (Homo sapiens), sequence (P14618 whole entry, looked up): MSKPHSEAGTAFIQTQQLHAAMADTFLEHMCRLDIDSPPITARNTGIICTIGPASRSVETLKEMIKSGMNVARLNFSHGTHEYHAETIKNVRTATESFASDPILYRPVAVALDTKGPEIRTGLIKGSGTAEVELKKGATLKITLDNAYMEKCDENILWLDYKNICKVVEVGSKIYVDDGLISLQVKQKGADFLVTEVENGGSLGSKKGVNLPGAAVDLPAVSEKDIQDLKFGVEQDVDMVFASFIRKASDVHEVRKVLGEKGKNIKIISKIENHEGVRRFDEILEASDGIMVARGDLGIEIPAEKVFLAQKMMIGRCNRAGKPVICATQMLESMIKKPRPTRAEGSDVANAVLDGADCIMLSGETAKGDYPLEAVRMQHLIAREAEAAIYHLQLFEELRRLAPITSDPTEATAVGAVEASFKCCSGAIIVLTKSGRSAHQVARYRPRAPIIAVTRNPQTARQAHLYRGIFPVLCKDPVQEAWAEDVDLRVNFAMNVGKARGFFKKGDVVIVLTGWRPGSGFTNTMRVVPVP
Procedure, shortened: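 Enzyme was run at intermediate activity so both inhibitors and activators could be detected. ATP formed from ADP and PEP by 0.1 nM human PKM2 during a 1 h room-temperature incubation was quantified by coupled luciferase luminescence.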

[10] = MultiTox-Fluor Cytotoxicity Assay - LYMP1-002 - Dead Cells (AID 960); conditions: LYMP1-002 lymphoblastoid cells, dead-cell protease fluorescence; series mostly up to 46.1 µM;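 further: cells exposed to compound for 16 h at 37 °C; nearly all actives have a fitted effect of over 60% in size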
Procedure, shortened: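 Human lymphoblastoid LYMP1-002 cells, 2500/well, treated 16 h at 37 C; dead-cell protease cleavage of bis-AAF-R110 read by fluorescence (485/520); normalized to DMSO and 15 uM tetraoctylammonium bromide; AC50 from Hill fit.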

Measured: Potency

O=C1c2c(O)cccc2Cc2cccc(O)c21
inactive: [1] | [2] | [3] | [4] | [5] | [6] | [7] | [8]

Nc1ccc(S(=O)(=O)Nc2nccs2)cc1
inactive: [1] | [2] | [3] | [4] | [5] | [6] | [7] | [8]

Cc1c(O)cccc1C(=O)N[C@@H](CSc1ccccc1)[C@H](O)CN1C[C@H]2CCCC[C@H]2C[C@H]1C(=O)NC(C)(C)C
active: [1] 31.6 µM | [3] 50.1 µM | [5] 39.8 µM | [6] 39.8 µM

NC(=O)c1ncn([C@@H]2O[C@H](CO)[C@@H](O)[C@H]2O)n1
inactive: [1] | [9] | [2] | [10] | [3] | [4] | [5] | [7] | [8]

[Cl][In]([Cl])[Cl]
inactive: [1] | [2] | [10] | [3] | [4] | [5] | [6] | [7] | [8]

COc1ccccc1O
inactive: [1] | [2] | [10] | [3] | [4] | [5] | [6] | [7] | [8]

NCCNCCNCCNCCN
inactive: [1] | [2] | [10] | [3] | [4] | [5] | [6] | [7] | [8]

Oc1cccc(O)c1
inactive: [1] | [2] | [3] | [4] | [5] | [6] | [7]

NC(=O)N/N=C/c1ccc([N+](=O)[O-])o1
inactive: [1] | [2] | [10] | [3] | [4] | [8]

Cc1cc2nc3c(=O)[nH]c(=O)nc-3n(C[C@H](O)[C@H](O)[C@H](O)CO)c2cc1C
active: [1] 39.8 µM | [3] 39.8 µM
inactive: [10] | [4] | [5] | [6] | [7] | [8]

NCCNCCNCCN
inactive: [1] | [2] | [10] | [3] | [4] | [5] | [6] | [7] | [8]

C[C@]12C[C@H](O)[C@H]3[C@@H](CCC4=CC(=O)CC[C@@]43C)[C@@H]1CC[C@@H]2C(=O)CO
inactive: [1] | [9] | [2] | [10] | [3] | [4] | [5] | [6] | [7] | [8]

Cc1cc(CC(=O)O)n(C)c1C(=O)c1ccc(Cl)cc1
inactive: [1] | [2] | [10] | [3] | [4] | [5] | [6] | [7] | [8]

CCCCOC(=O)c1ccc(O)cc1
inactive: [1] | [2] | [10] | [3] | [4] | [5] | [6] | [7] | [8]

CC(C)NC[C@H](O)c1ccc(O)c(O)c1
inactive: [9]

N=c1c[n+](N2CCOCC2)[n-]o1
inactive: [9]

CC12CCC(CC1)C(C)(C)O2
inactive: [1] | [2] | [10] | [3] | [4] | [5] | [6] | [7]

CCCCCCCCCCCCOS(=O)(=O)O
inactive: [1] | [2] | [10] | [3] | [4] | [5] | [6] | [7] | [8]

COC(=O)C1=C(C)NC(C)=C(C(=O)OC)C1c1ccccc1[N+](=O)[O-]
inactive: [9]

O=C1O[C@H]([C@@H](O)CO)C(O)=C1O
inactive: [1] | [2] | [10] | [3] | [4] | [5] | [6] | [7] | [8]

CC1(C)[C@@H]2CC[C@@]1(C)C(=O)C2
inactive: [1] | [2] | [3] | [4] | [5] | [6] | [7] | [8]

CN(C)CCC=C1c2ccccc2CCc2ccccc21
inactive: [2] | [4] | [5] | [7]
